# From PMC7862700, “An all-to-all approach to the identification of sequence-specific readers for epigenetic DNA modifications on cytosine”
# How the values were obtained:
# Test in all cases: DAPPL (digital affinity profiling via proximity ligation, sequencing); 10 mM Tris-HCl pH 7.5, 50 mM NaCl, 1 mM DTT, 4% glycerol, room temperature, 30 min; GST-TFs on glutathione beads, 16-mer random dsDNA library, 0.1% formaldehyde crosslink after washing; high values mean tight binding
# FEV = biological target: T1, FEV (Homo sapiens, UniProt Q99581 1-238); settings: protein: recombinant; tags: N-terminal GST; dsDNA, one strand shown
# T1 sequence: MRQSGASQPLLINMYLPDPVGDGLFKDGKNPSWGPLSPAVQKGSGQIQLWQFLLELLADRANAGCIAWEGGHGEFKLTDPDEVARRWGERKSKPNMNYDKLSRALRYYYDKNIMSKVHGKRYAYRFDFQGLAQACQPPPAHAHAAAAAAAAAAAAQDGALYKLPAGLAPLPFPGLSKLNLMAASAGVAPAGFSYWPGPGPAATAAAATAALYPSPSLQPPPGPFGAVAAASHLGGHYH
# Method in brief: (§1)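 GST fusions of human transcription factors were expressed in yeast and captured with glutathione beads. Once given DNA barcodes and pooled alongside a tag-only sample, they were incubated for 30 min at room temperature with 200 nmole of a random double-stranded 16-mer DNA library in Tris/NaCl/DTT/glycerol buffer, then washed, crosslinked (0.1% formaldehyde), proximity-ligated, PCR-amplified and sequenced on an Illumina NextSeq500. The binding signal of each hexamer is its read frequency for a factor divided by its frequency for the tag-only sample.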
# ETV5 = ETV5 (Homo sapiens, UniProt P41161 1-510); settings: protein: recombinant; tags: N-terminal GST; dsDNA, one strand shown
# Method in brief: as §1
# HSF1 = HSF1 (Homo sapiens, UniProt Q00613 1-529); settings: protein: recombinant; tags: N-terminal GST; chain copies: 3; dsDNA, one strand shown
# Method in brief: as §1
# SPIC = biological target: T2, SPIC (Homo sapiens, UniProt Q8N5J4 1-248); settings: protein: recombinant; tags: N-terminal GST; dsDNA, one strand shown
# T2 sequence: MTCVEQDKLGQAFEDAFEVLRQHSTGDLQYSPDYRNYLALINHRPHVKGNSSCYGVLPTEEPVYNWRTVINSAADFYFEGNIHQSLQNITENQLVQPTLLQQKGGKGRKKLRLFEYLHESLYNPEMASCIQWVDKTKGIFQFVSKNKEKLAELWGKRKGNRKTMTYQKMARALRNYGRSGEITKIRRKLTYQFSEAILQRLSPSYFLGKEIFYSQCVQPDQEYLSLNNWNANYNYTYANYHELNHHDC
# Method in brief: as §1
# ELF4 = ELF4 (Homo sapiens, UniProt Q99607 1-663); settings: protein: recombinant; tags: N-terminal GST; dsDNA, one strand shown
# Method in brief: as §1
# ELK4 = biological target: T3, ELK4 (Homo sapiens, UniProt P28324-2 1-405); settings: protein: recombinant; tags: N-terminal GST; dsDNA, one strand shown
# T3 sequence: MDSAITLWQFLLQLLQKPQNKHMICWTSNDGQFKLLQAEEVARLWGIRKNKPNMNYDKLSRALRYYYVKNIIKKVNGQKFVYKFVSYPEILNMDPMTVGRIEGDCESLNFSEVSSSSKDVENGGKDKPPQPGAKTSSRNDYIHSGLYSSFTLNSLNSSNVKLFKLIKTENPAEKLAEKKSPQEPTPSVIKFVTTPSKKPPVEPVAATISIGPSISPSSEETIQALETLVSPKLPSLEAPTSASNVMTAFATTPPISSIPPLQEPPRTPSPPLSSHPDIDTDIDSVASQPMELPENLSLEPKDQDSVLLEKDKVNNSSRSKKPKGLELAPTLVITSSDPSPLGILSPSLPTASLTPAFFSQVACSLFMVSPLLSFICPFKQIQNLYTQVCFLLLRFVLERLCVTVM
# Method in brief: as §1
# ETV2 = biological target: T4, ETV2 (Homo sapiens, UniProt O00321 1-342); settings: protein: recombinant; tags: N-terminal GST; dsDNA, one strand shown
# T4 sequence: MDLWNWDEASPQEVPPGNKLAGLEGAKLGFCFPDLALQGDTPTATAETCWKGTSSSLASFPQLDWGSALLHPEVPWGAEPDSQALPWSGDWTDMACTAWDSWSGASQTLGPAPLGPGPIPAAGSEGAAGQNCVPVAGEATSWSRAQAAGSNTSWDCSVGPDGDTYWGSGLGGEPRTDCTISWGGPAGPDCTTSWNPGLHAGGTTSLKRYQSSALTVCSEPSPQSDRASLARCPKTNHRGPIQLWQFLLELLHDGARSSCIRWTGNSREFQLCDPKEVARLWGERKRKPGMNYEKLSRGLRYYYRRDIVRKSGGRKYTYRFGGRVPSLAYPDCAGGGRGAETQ
# Method in brief: as §1
# ELF3 = biological target: T5, ELF3 (Homo sapiens, UniProt P78545 1-371); settings: protein: recombinant; tags: N-terminal GST; dsDNA, one strand shown
# T5 sequence: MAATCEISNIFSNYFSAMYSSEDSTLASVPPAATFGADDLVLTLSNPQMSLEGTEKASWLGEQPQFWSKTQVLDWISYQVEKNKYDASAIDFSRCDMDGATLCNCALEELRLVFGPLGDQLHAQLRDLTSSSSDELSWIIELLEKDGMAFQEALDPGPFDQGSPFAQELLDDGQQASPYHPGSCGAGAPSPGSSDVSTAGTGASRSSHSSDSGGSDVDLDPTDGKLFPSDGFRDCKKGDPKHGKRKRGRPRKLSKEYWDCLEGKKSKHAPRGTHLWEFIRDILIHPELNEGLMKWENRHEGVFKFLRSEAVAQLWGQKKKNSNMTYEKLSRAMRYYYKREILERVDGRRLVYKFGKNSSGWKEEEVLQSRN
# Method in brief: as §1
# CRX = CRX (Homo sapiens, UniProt O43186 1-299); settings: protein: recombinant; tags: N-terminal GST; dsDNA, one strand shown
# Method in brief: as §1
# ETV1 = ETV1 (Homo sapiens, UniProt P50549 1-477); settings: protein: recombinant; tags: N-terminal GST; dsDNA, one strand shown
# Method in brief: as §1
# HSF1, sequence (Q00613 whole entry): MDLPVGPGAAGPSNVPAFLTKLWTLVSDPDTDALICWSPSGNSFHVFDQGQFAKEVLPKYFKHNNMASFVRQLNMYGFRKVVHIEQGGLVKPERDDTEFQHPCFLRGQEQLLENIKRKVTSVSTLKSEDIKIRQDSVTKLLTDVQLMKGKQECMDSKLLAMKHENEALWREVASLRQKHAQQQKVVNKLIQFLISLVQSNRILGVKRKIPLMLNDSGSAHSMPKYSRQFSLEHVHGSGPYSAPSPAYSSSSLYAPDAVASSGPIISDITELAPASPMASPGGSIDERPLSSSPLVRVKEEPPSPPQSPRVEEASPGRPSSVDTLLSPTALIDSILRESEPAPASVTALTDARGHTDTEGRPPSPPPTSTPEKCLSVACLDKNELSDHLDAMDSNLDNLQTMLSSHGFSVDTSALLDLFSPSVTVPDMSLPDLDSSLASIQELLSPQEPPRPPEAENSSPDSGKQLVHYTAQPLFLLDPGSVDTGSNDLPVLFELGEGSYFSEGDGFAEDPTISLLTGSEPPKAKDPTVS
# ETV1, sequence (P50549 whole entry): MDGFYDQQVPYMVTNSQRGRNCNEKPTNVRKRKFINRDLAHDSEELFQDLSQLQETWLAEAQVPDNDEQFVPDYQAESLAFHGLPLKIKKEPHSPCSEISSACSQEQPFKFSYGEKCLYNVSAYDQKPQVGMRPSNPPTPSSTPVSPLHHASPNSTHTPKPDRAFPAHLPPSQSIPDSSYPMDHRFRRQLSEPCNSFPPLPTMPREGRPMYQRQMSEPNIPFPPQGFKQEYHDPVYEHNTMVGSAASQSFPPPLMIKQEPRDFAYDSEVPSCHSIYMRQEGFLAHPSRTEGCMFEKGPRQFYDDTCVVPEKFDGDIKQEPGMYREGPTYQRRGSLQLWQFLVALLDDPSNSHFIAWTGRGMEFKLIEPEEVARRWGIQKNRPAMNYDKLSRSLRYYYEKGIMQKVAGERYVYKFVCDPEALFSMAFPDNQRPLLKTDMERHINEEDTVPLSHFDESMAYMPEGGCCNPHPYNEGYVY
# ETV5, sequence (P41161 whole entry): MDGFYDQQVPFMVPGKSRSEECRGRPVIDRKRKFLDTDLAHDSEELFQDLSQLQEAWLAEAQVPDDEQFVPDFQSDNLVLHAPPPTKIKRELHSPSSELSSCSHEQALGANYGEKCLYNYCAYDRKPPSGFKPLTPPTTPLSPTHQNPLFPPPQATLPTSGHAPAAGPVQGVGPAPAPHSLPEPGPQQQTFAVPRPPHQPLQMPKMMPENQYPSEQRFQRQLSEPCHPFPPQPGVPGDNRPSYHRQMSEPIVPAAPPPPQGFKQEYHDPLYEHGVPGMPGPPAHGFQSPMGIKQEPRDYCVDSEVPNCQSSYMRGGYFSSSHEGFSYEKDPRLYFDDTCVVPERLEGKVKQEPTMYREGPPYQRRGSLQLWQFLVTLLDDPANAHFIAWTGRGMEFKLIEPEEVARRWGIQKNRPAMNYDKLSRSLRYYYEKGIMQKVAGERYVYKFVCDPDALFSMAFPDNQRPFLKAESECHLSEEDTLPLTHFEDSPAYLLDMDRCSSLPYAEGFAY
# CRX, sequence (O43186 whole entry): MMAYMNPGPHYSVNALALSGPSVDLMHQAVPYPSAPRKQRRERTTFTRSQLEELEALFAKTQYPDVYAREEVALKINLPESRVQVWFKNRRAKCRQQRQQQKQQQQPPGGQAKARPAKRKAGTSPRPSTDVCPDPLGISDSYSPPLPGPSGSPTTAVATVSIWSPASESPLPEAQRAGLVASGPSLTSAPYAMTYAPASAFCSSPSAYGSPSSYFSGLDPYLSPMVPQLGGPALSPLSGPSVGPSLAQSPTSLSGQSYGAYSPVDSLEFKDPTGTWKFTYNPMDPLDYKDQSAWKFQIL
# ELF4, sequence (Q99607 whole entry): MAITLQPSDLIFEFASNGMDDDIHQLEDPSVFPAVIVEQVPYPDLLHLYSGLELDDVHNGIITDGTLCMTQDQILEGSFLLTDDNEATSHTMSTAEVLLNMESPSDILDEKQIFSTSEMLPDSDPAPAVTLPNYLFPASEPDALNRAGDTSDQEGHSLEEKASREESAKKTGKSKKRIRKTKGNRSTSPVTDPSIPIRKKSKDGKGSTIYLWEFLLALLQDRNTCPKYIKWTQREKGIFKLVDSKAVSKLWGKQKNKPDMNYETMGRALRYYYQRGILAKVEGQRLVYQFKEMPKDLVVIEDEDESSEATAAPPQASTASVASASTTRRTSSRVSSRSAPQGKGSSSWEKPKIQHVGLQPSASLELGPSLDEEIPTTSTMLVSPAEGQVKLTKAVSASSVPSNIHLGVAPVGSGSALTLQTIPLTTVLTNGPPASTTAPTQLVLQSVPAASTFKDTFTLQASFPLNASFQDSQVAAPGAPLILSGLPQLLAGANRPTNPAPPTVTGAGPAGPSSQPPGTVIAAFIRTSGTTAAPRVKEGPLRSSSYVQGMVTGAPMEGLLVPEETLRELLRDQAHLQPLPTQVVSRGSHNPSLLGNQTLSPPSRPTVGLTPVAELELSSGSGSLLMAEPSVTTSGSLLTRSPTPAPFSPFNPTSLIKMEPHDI
sequence,measurement,setting,value
CTTTGG,binding signal,FEV,"1.15 fold enrichment (6-mer frequency, TF over GST control)"
same,binding signal,ETV5,"1.17 fold enrichment (6-mer frequency, TF over GST control)"
same,binding signal,HSF1,"1.26 fold enrichment (6-mer frequency, TF over GST control)"
same,binding signal,SPIC,"1.17 fold enrichment (6-mer frequency, TF over GST control)"
same,binding signal,ELF4,"1.16 fold enrichment (6-mer frequency, TF over GST control)"
same,binding signal,ELK4,"1.02 fold enrichment (6-mer frequency, TF over GST control)"
same,binding signal,ETV2,"1.27 fold enrichment (6-mer frequency, TF over GST control)"
same,binding signal,ELF3,"1.23 fold enrichment (6-mer frequency, TF over GST control)"
same,binding signal,CRX,"1.29 fold enrichment (6-mer frequency, TF over GST control)"
same,binding signal,ETV1,"1.17 fold enrichment (6-mer frequency, TF over GST control)"
